From PubChem BioAssay
The list is not random: actives were taken first. Their share in the collection is about 22%.
CYP2C19 act – increases human CYP2C19 enzyme activity. P33261. recombinant CYP2C19, luciferin-H EGE luminescence; hits give high values; 0 = fully inhibited enzyme, 1 = untreated enzyme. activation factor at 5 µM. 96,000 tested, under 10 active. AID 1025;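 active = activation factor of at least 2 at 5 µM in the primary screen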;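 note: 0 = wells with 2.5 mM tranylcypromine and 1 = vehicle-only wells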
Target sequence (P33261 whole entry, looked up): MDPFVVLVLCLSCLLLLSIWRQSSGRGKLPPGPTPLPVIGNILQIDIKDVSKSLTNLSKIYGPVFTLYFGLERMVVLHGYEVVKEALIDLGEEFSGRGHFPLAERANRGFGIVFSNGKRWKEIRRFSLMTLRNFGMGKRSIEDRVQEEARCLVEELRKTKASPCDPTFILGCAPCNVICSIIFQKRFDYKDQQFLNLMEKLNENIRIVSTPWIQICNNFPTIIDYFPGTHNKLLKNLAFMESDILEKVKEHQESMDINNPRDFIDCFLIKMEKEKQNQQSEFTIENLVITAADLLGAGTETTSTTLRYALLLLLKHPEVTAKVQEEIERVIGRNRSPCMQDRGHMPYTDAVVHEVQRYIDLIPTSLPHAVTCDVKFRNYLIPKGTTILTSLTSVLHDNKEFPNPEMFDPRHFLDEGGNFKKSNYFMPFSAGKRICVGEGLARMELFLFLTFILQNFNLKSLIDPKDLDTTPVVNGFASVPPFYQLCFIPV
CYP2C19 inhib – blocks human cytochrome P450 2C19; inhibition, % at 5 µM; P33261; AID 778; 21% of 96,000 active; CYP2C19 Supersomes, luciferin-H EGE luminescence, 30 min;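 active = CYP2C19 inhibition above a set limit at 5 µM in the primary screen, cut at about 50% in these data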;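 note: plate controls were negative control wells for no effect and 2.5 mM tranylcypromine positive control for full effect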
Measles CPE – protection of cells from measles virus; Measles virus-infected cells, CPE protection, absorbance; protection (pct of control), % at 4 µM; 1.5% of 140,000 active; AID 841; in the data active = protection mostly above about 24%, no sharp cut-off; inactive = mostly below about 26%
CYP2C9 act – increases human cytochrome P450 2C9 activity. P11712. recombinant CYP2C9, luciferin-H conversion, luminescence; hits give high values; factor 1 = untreated enzyme, 0 = blocked. activation factor at 5 µM. 1.4% of 96,000 active. AID 1024;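 active = activation factor of 2 or more for CYP2C9 at a 5 µM dose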;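 note: 0 = sulfaphenazole-blocked wells and 1 = vehicle-only wells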
CYP2C9 inhib – human CYP2C9 inhibition; P11712; CYP2C9 Supersomes, luciferin-H conversion, luminescence; inhibition, % at 5 µM; 20% of 96,000 active;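 active = blocking of liver enzyme CYP2C9 beyond about 50% at 5 µM, limit read from the data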
The depositor's hits bear a star; . = no result shown.

SMILES	CYP2C19 act	CYP2C19 inhib	Measles CPE	CYP2C9 act	CYP2C9 inhib
CCc1ccccc1-n1c(SCC(=O)Nc2ccc3c(c2)OCCO3)nc2[nH]ncc2c1=O	0.5	54*	6	0.4	61*
Cc1cccc(OCc2nc(C#N)c(NCc3ccc4c(c3)OCO4)o2)c1	0	99*	5	0	97*
CCCCCn1c(=O)c(Cc2ccccc2)c(O)c2ccccc21	.	.	7	.	.
CCOC(=O)CSc1nnc(CNC(=O)c2cccs2)n1-c1cc(C)ccc1C	1	-1	9	0.8	20
N#C/C(=N\Nc1ccc(Cl)cc1)C(=O)c1ccccc1	0.3	69*	25	0.9	7
CCCc1cc(=O)oc2cc(OCC(=O)OC)cc(OCC(=O)OC)c12	0.5	49	5	0.4	61*
CCc1[nH]nc2c1C1(C(=O)N(Cc3ccccc3)c3ccccc31)C(C#N)=C(N)O2 (stereo not drawn)	0.1	85*	10	0.1	88*
CCOC(=O)c1ccc(NC(=S)NCCc2ccccc2)cc1	0.6	38	22	0.3	66*
Cc1ccc(OCC(O)CNS(=O)(=O)c2ccccc2C(=O)N2CCCCC2)cc1 (stereo not drawn)	0.8	17	5	0.5	47
COC(=O)c1ccc(Cl)c(NS(=O)(=O)c2ccc3c(c2)OCCO3)c1	0.1	87*	-1	0.6	37
CCOC(=O)c1ccc(NC(=O)CSc2nc(NC(=O)c3ccccc3)c3c(C)c(C)oc3n2)cc1	0.4	60*	4	0.2	76*
Clc1ccc(OCc2nnc(SCc3nnc(-c4ccccc4)o3)o2)c(Cl)c1	0.1	92*	12	0.7	32
Cc1cccc2cc(COC(=O)C(C)(C)C)c(=O)[nH]c12	0.8	20	15	1.3	-33
C=CCCCCc1nc2ccccc2c(=O)n1N	.	.	2	.	.
Cc1cccc(C(=O)Nc2nccs2)c1[N+](=O)[O-]	.	.	10	.	.
O=c1[nH]c(=O)n(-c2ccccc2)c2c1C(C(F)(F)F)(C(F)(F)F)N=C(CCC1CCCCC1)N2	.	.	8	.	.
CC(=O)c1cccc(NC(=S)NC(=O)CC(C)C)c1	0.8	16	26	0.4	56*
CC(C(=O)OCC(=O)Nc1ccc(S(=O)(=O)N2CCCCC2)cc1)N1C(=O)c2ccccc2C1=O (stereo not drawn)	0.8	22	4	0.1	92*
Clc1ccc(OCc2nc(-c3ccncc3)no2)c(Br)c1	0.1	94*	6	0.1	95*
CCCC(c1nnnn1CS(=O)(=O)c1ccc(C)cc1)N1CCN(c2ccccc2)CC1 (stereo not drawn)	0.7	27	3	0.4	62*
Cc1ccc(S(=O)(=O)Cn2nnnc2C(c2ccccc2)N2CCN(c3ccccc3)CC2)cc1 (stereo not drawn)	.	.	5	.	.
O=S(=O)(N/N=C/c1ccc(Cl)cc1)c1ccc(Cc2ncc(C(F)(F)F)cc2Cl)s1	1	-4	20	0.1	92*
Cc1cc(Cl)c(S(=O)(=O)NC2CCCCC2)cc1OCC(=O)Nc1nncs1	.	.	2	.	.
CC(C)(C)NS(=O)(=O)c1ccc(CCC(=O)Nc2cc(Cl)ccc2Oc2ccccc2)cc1	0.3	73*	2	0.1	90*
O=C(CNC(=O)c1ccc(Br)o1)NCc1ccc2c(c1)OCO2	0.9	12	5	0.8	16
SMILES	CYP2C19 act	CYP2C19 inhib	Measles CPE	CYP2C9 act	CYP2C9 inhib
COc1ccc2cc(C(c3nnnn3Cc3ccc(F)cc3)N3CCCCCC3)c(=O)[nH]c2c1 (stereo not drawn)	0.9	6	23	0.9	11
COc1cc(NC(=O)CN2CCC(Cc3ccccc3)CC2)c(C)cc1[N+](=O)[O-]	.	.	70*	.	.
CCCC(=O)Nc1ccc(C(=O)Nc2cc(C(F)(F)F)ccc2Cl)cc1	0.9	10	4	1.5	-48
O=C(CN1C(=O)CSC1=O)NC1CCCCC1	.	.	8	.	.
CCOc1ccccc1N(CC(=O)NC1CCCCC1)S(C)(=O)=O	0.7	34	5	0.8	20
COc1cc(/C=N/NC(=O)CCc2c(C)n[nH]c2C)cc(OC)c1OC	0.4	55*	7	0.7	33
COc1ccc(OCc2nn3c(-c4ccccn4)nnc3s2)cc1	0.6	36	22	0.6	37
Cc1ccc(-c2nnc(SCC(=O)Nc3ccc4c(c3)oc3ccccc34)n2C)c(Cl)c1	0.8	24	7	0.4	59*
COc1cc(CN2CCN(S(=O)(=O)c3ccc(F)cc3)CC2)cc(OC)c1OC	0.2	84*	1	0.5	47
COc1ccc(/C=N/OCC(=O)NCc2cccs2)c(OC)c1	.	.	5	.	.
CC(C)C(=O)NC(=S)Nc1ccc(S(=O)(=O)N(C)C)cc1	.	.	5	.	.
O=C(/C=C/c1ccccc1)N1CCN(c2ccc([N+](=O)[O-])c(N3CCOCC3)c2)CC1	0.6	42	5	0.3	72*
CC1(C)NC(=O)N(CCCCOc2ccc3ccccc3c2Cl)C1=O	0	95*	26	1.2	-24
CCN(CC)C(=O)CSc1nc(N)c(C(=O)Nc2ccc(OC)cc2)s1	.	.	5	.	.
COCC(C)n1c(C)cc(C(=O)COC(=O)c2ccc3ncsc3c2)c1C (stereo not drawn)	0.2	78*	7	1.8	-79
COc1ccc(C2CC(=O)c3c([nH]c(C(=O)OC(C)C)c3C)C2)cc1OC (stereo not drawn)	.	.	13	.	.
CCN=C(NCC)SC1CC(=O)N(c2ccccc2)C1=O (stereo not drawn)	0.1	88*	12	1	-1
CC1(C)Oc2ccc(C(=O)N3CCCC3)cc2N(CC(=O)NCc2ccccc2)C1=O	0.7	26	6	0.9	13
Cn1c(=O)[nH]c(=O)c2c1nc(N1CCCC1)n2CCSc1nc2ccccc2[nH]1	1.1	-6	3	0.9	9
Cc1nc(CS(=O)(=O)c2ccccc2)cc(Sc2ccc(Cl)cc2Cl)n1	0.7	32	7	0.5	50*
CN1CCN(C(=O)c2ccc(N(Cc3ccccc3Cl)S(C)(=O)=O)cc2)CC1	0.9	12	19	0.8	22
COC(=O)CNC(=O)CN1c2cccc3cccc(c23)S1(=O)=O	0.9	14	23	2.1*	-109
CS(=O)(=O)Nc1ccc(C(=O)N2CCN(c3ccccc3)CC2)cc1	1.1	-8	42*	1	2
CCC(CC)C1C(C#N)=C(N)Oc2cc(C)oc(=O)c21 (stereo not drawn)	0	96*	5	0.3	72*
CC(C)Sc1nc(N2CCOCC2)c2c(c1C#N)CC(C)(C)N(C)C2	0.4	64*	23	0	97*
Cc1nc2ccccc2n1C1CC(=O)N(N(C)C)C1=O (stereo not drawn)	1	-2	11	0.9	9
CC(C)CC(NC(=O)C1CCC(C)CC1)C(=O)N1CCN(c2ccccn2)CC1 (stereo not drawn)	0.2	81*	26	0.4	62*
